JMJD2A Tudor inh: JMJD2A Tudor domain (human) inhibition; actives 4.4% (n = 390,000); AlphaScreen JMJD2A-Tudor / H3K4me3 peptide binding; Potency, µM (series often up to 114 µM), without a hit: at the highest dose activity change, negative = inhibition, actives largely listed as inhibitors; also: % is scaled to controls: 0 for no effect and ±100 for the full control effect; nearly all actives have a fitted effect of over 50% in size
L3MBTL1 block: inhibitors of human L3MBTL1; AlphaScreen L3MBTL1–H3K9me1 peptide binding; actives 0.66% (n = 230,000); Potency, µM (titrated, usually from 57.1 µM), without a hit: top-dose activity, negative = inhibition, most hits filed as inhibitors; AID 485360; also: % is scaled to controls: 0 for no effect and ±100 for the full control effect; nearly all actives have a fitted effect of over 60% in size
Target sequence (Q9Y468 whole entry, looked up): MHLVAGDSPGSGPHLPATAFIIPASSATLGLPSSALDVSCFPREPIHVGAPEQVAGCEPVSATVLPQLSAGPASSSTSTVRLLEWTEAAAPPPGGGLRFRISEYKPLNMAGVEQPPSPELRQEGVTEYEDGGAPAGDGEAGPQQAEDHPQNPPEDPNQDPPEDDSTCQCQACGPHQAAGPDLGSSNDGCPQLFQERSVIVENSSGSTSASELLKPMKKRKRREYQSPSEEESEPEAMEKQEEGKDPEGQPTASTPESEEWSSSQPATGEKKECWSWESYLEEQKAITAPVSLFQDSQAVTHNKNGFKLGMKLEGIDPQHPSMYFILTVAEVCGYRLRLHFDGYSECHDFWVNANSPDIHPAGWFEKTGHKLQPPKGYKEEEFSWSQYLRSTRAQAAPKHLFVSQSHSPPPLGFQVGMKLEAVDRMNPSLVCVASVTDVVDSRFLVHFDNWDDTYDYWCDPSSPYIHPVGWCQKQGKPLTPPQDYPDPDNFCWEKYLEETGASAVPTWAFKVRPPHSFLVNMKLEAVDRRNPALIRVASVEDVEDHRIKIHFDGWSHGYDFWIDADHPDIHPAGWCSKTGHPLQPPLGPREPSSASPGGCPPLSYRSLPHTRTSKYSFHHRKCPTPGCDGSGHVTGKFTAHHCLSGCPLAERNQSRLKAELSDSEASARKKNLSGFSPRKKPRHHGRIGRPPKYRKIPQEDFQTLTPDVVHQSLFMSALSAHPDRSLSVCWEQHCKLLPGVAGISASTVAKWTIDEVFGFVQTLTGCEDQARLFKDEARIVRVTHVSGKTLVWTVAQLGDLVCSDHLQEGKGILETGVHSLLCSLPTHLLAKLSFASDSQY
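Displacement of a biotinylated histone H3(1-15) peptide monomethylated at Lys9 (75 nM) from L3MBTL1 (50 nM) was measured by AlphaScreen after a 30 min room-temperature compound incubation; cefsulodin titration served as intraplate control.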
BAZ2B block: inhibitors of human BAZ2B bromodomain | Q9UIF8 | AlphaScreen BAZ2B-H3K14Ac peptide displacement | Potency, µM (doses to about 114 µM), for inactives: at the top dose activity change, negative = inhibition, actives largely listed as inhibitors | actives 4.4% (n = 360,000); also: % is scaled to controls: 0 for no effect and ±100 for the full control effect; nearly all actives have a fitted effect of over 60% in size
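Complex of BAZ2B and biotin-H3K14Ac (50 nM apiece) forms over 30 min at RT, then faces library compounds up to 110 uM for another 30 min; AlphaScreen beads added, 20 min dark incubation, luminescence read.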
HP1b chromo inh: inhibitors of HP1-beta chromodomain binding to methylated histone tails | P83916 | AlphaScreen HP1-beta / biotin-H3K9me3 peptide binding | Potency, µM (titrated, usually from 114 µM), for the others: top-dose activity change, negative = inhibition, actives largely listed as inhibitors | actives 0.56% (n = 390,000) | AID 540317; also: nearly all actives have a fitted effect of over 70% in size
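AlphaScreen: HP1-beta (50 nM) preformed 30 min with biotin-H3(1-18)K9me3 peptide (50 nM) in PBS pH 7.4, 0.01% Tween-20. Compound added for 30 min at RT, then streptavidin donor/nickel chelate acceptor beads (10 ug/mL) for 30 min.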
G9a inh: blocks human histone lysine methyltransferase G9a. Q96KQ7. G9a H3K9 monomethylation, AlphaScreen, 2 h. Potency, µM (series often up to 102 µM), for inactives: at the highest dose activity, negative = inhibition, most hits filed as inhibitors. actives 8.8% (n = 350,000); also: % is scaled to controls: 0 for no effect and ±100 for the full control effect; nearly all actives have a fitted effect of over 75% in size
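G9a (20 nM) was preincubated 15 min with compound, then reacted 2 h at room temperature with 500 nM biotin-H3K9 peptide and 20 µM SAM. Monomethyl-H3K9 detected by AlphaScreen using anti-H3K9me1 antibody.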
Numbers without * were called inactive; ? = inconclusive; · = no result given; ! = a repeat was not active; [ ] = another dose, or the depositor's remark. Only some compounds are listed: those with a hit (about 11% of all), similar ones and a draw of the others. Calls follow the shape of the dose curve; as a rule, active = well fitted inhibition curve with a large enough effect; inconclusive = small, poorly fitted or top-dose-only effect; inactive = no such curve, though single readings can be large or run the other way. Potency is read from the fitted curve at half-maximal effect.

SMILES	JMJD2A Tudor inh	L3MBTL1 block	BAZ2B block	HP1b chromo inh	G9a inh
CNC(C(=O)c1ccccc1)C(OC(C)C)c1ccc(Cl)cc1 (stereo unspecified)	-12.6%	2.7%	-16.4%	29.1%	1.4%[12.7 µM]
COc1ccc(CN2C(=O)NC(=O)/C(=C\c3cccc(OC)c3OC)C2=O)cc1	56.2µM*	·	?	11.1%	?
Cc1ccc2c(c1)C1CN(C)CCC1N2C(=O)c1ccc(Br)o1 (stereo unspecified)	-8.6%	·	-5.8%	5.4%	79.4µM*
C=CCN(CC#CCOc1ccccc1OC)CC=C	·	5.6%[11.4 µM]	50.1µM*	·	17.8µM*
Cc1cccc(-n2c(C)nc3ccccc3c2=O)c1C	-23.5%	8.0%	13.3%	11.5%	-8.1%[0.501 µM]
COc1ccc(N2CCN(C(=O)C3CCCN(S(=O)(=O)c4ccc5c(c4)CCCN5C(C)=O)C3)CC2)cc1 (stereo unspecified)	?	·	?	4.9%[57 µM]	?
O=C1NC(=S)NC(=O)C1=Cc1ccc(OCC(=O)N2CCCC2)cc1	44.7µM*	·	?	?	14.1µM*
CCOc1cc(C=C2C(=O)NC(=O)NC2=O)ccc1OCC(=O)N1CCOCC1	-8.2%	-2.0%	-4.5%	52.8%	8.91µM*
Cc1cc(C)nc(N/N=C/C2=C(O)CC(c3ccccc3)CC2=O)n1 (stereo unspecified)	·	·	22.4µM*	·	-13.2%
CC[C@@]1(C(=O)OC)N[C@H](CN(C)C(=O)Nc2ccc(F)cc2)[C@@H]2C(=O)N(Cc3ccccc3)C(=O)[C@@H]21	-18.0%	5.0%	·	65.0%	·
Cc1ccc(S(=O)(=O)Oc2ccccc2C=C2C(=O)N(C)C(=O)N(C)C2=O)cc1	0.0%	·	-0.3%	46.3%	·
O=C(COc1ccc(Br)cc1)N1CCN(C2CCCC2)CC1	-7.8%	·	1.9%	29.0%	2.8%[59 µM]
O=c1oc(Cl)c(Cl)c2ccccc12	?	4.8%	?	-10.6%	6.7µM*
Cc1cccc(-c2nn3c(=O)cc(CN4CCN(C(=O)COc5ccc(Cl)cc5)CC4)nc3s2)c1	-5.5%	·	2.6%	16.0%[57 µM]	-31.0%[59 µM]
Cc1cccc(N/N=C/c2c(O)[nH]c(=S)[nH]c2=O)c1	-24.1%	·	·	23.1%	·
O=C(CSC(=S)N1CCCC1)N/N=C/c1c(O)[nH]c(=S)[nH]c1=O	56.2µM*	-25.8%	·	33.1%	·
Cc1ccccc1Cn1cccc(C(=O)Nc2cc(Cl)ccc2C#N)c1=O	-11.3%	·	11.5%	10.6%[57 µM]	8.1%[59 µM]
O=C(Cn1c(=O)n(CC2CCC(C(=O)NCCc3ccccc3)CC2)c(=O)c2ccccc21)Nc1cccc(F)c1 (stereo unspecified)	56.2µM*	·	-0.9%	10.6%	-6.1%[59 µM]
COc1cc(/C=C2/C(=O)N(c3ccccc3)N=C2C)ccc1OS(=O)(=O)c1ccccc1	·	?	28.2µM*	·	35.5µM*
O=C(COc1cc(Cl)ccc1Cl)Nc1ccc(Cl)cc1C(=O)c1ccccc1	-20.9%	·	-0.5%	17.0%	-24.5%[59 µM]
Nc1ccc2c3c(cccc13)-c1ccccc1-2	69.7%	·	·	184.4%	·
Cc1ccc(-n2c(/C=C/c3ccccc3)nc3ccccc3c2=O)cc1Cl	-4.3%	·	2.5%	16.9%	9.8%[59 µM]
COCCn1c(O)c(/C=N/NC(=O)CSC(=S)N2CCCC2)c(=O)[nH]c1=S	89.1µM*	1.7%	-0.8%	37.2%	-23.3%[59 µM]
Cc1ccc(-n2sc3ccccc3c2=O)cc1	7.08µM*	-2.2%	7.94µM*	?	1.12µM*
Oc1cccc2cccnc12	?	·	10µM*	-1.5%	16.9%[59 µM]
SMILES	JMJD2A Tudor inh	L3MBTL1 block	BAZ2B block	HP1b chromo inh	G9a inh
CCN(C[C@H]1N[C@@](CC)(C(=O)OC)[C@H]2C(=O)N(Cc3ccccc3)C(=O)[C@@H]12)S(=O)(=O)c1ccc(C)cc1	-16.4%	3.4%	·	48.6%	·
NC(CP(=O)(O)O)C(=O)O (stereo unspecified)	·	·	·	·	26.7µM*!
CN(C(=O)Oc1cccc2cccnc12)c1ccccc1	-12.8%	51.8%	40.0%	27.4%	?
Nc1ccc(Cc2ccc(N)cc2)cc1	-13.2%	·	·	8.3%	·
CNC(C(=O)c1ccccc1)C(OC)c1ccc(C)cc1 (stereo unspecified)	-27.7%	7.8%	-1.8%	32.3%	44.7µM*
NC(CCCP(=O)(O)O)C(=O)O (stereo unspecified)	·	·	·	·	0.4%[59 µM]
C[C@@H]1O[C@@H](O[C@H]2C[C@@H](O)[C@@]3(CO)[C@H]4[C@H](O)C[C@]5(C)[C@@H](C6=CC(=O)OC6)CC[C@]5(O)[C@H]4CC[C@@]3(O)C2)[C@@H](O)[C@H](O)[C@H]1O	·	·	·	·	20.9%[59 µM]
Cc1cc(C(=O)OCC(=O)NC(=O)c2cccn2C)c2ccccc2n1	10.9%	-13.1%	17.7%	13.4%	?
O=C1CCC[C@H]2[C@@H]3CCCN4CCC[C@H](CN12)[C@H]34	·	·	·	·	37.6%[59 µM]
COc1ccc(NC(=O)c2ccco2)cc1NC(=O)COc1cc(C)cc(C)c1	-15.8%	·	-24.5%	41.4%	-32.4%[59 µM]
CCOc1ccc(C=C2C(=O)NC(=S)NC2=O)cc1OCC	?	·	·	-3.2%	·
Cc1cccc(-n2c(C)n[nH]c2=S)c1C	44.7µM*	·	4.7%	44.6%	?
COc1ccc(CCNC(=O)CCS(=O)(=O)c2ccc3c(c2)oc(=O)n3C)cc1OC	-9.2%	·	-16.7%	64.0%	63.9%
NC(N)=NCCC[C@@H](N)C(=O)O	·	·	·	·	34.7%[59 µM]
NC(CCCCCP(=O)(O)O)C(=O)O (stereo unspecified)	·	·	·	·	5.97µM*
COc1ccc(C)cc1NC(=O)N(Cc1ccc2c(c1)OCO2)C1CCN(Cc2ccccc2)CC1	?	·	?	2.6%	?
Nc1ccc(N)cc1	·	·	·	·	12.6µM*
COc1ccc(CN2C(=O)NC(=O)/C(=C/c3ccc([N+](=O)[O-])o3)C2=O)cc1	·	·	14.1µM*	·	7.08µM*
COc1ccc(C)cc1NC(=O)CN1CCN(CC(=O)Nc2ccccc2F)CC1	9.1%	3.7%	-2.1%	52.3%	39.8µM*!

Source: PubChem BioAssay
